{"source": "PubChem BioAssay (NCATS)", "note": "Inconclusive results are not listed. Active and inactive are the calls of the source. Calls follow the shape of the dose curve; as a rule, active = well fitted inhibition curve with a large enough effect; inconclusive = small, poorly fitted or top-dose-only effect; inactive = no such curve, though single readings can be large or run the other way. Where a SMILES comes first, the peptide text is derived from it. [ ]: non-standard residue; d: D form. ξ: configuration not given here. ξPhe(βξ-Me) = CC(c1ccccc1)C(N)C(=O)O; GABA = NCCCC(=O)O"}
{"test_system": "Zika virus NS2B-NS3 protease (linked construct)", "assay": "Primary screen NINDS Rhodamine qHTS for Zika virus inhibitors (AID 1347160); also: nearly all actives have a fitted effect of over 55% in size; as to activity change, negative = inhibition: % is scaled to controls: 0 for no effect and ±100 for the full control effect", "details": "purified NS2B-NS3 protease, Rhodamine110 substrate fluorescence; series mostly up to 57.1 µM; activity change, negative = inhibition: at the top concentration", "summary_of_the_method": "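Purified NS2B-NS3 protease with the NS2B hydrophilic domain joined by a flexible linker (25 nM) in 10 mM Tris-HCl pH 8.0, 0.01% Tween 20, preincubated 15 min at RT with compound; Rhodamine110 peptide substrate 1.5 µM; fluorescence change over 15 min; 4-parameter Hill fit.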"}
{"smiles": "C/C=C(\\C)C(=O)O[C@H]1[C@@H](O[C@]2(COC(=O)CC(C)C)O[C@H](COC(=O)C(C)C)[C@@H](OC(C)=O)[C@@H]2O)O[C@H](COC(C)=O)[C@@H](O)[C@@H]1O", "activity change, negative = inhibition": "-18.2% [at 15.1 µM] (inactive)"}
{"smiles": "CN1C(=O)c2ccccc2NC(=O)[C@]12O[C@@H]2c1cccc(O)c1", "activity change, negative = inhibition": "-12% (inactive)"}
{"smiles": "Cc1cc(C)cc(NC(=O)Cc2ccc(OC(C)(C)C(=O)O)cc2)c1", "outcome": "inactive"}
{"smiles": "C=C1[C@@H]2[C@H]3OC(=O)C(=C)[C@@H]3CC[C@@](C)(O)[C@@H]2C[C@@H]1O[C@@H]1O[C@H](CO)[C@@H](O)[C@H](O)[C@H]1O", "activity change, negative = inhibition": "14.6% [at 33.1 µM] (inactive)"}
{"smiles": "COc1cc(C(O)C(CO)Oc2ccc(CCCO[C@@H]3O[C@@H](C)[C@H](O)[C@@H](O)[C@H]3O)cc2OC)ccc1O", "note": "(stereo not given in full)", "activity change, negative = inhibition": "-23.8% [at 33.1 µM] (inactive)"}
{"smiles": "CC(C)CC1NC(=O)C(C(C)c2ccccc2)NC(=O)C(C(C)C)NC(=O)C(C)NC(=O)CCCNC(=O)C(Cc2c[nH]c3ccccc23)NC(=O)C(C)NC1=O", "note": "(stereo not drawn) (cyclo([GABA]AV[ξPhe(βξ-Me)]LAW); configuration not given here)", "activity change, negative = inhibition": "-18% [at 15.1 µM] (inactive)"}
{"smiles": "C=C(C)[C@H]1C[C@@H](O)C(=C)CC[C@@H](O)C(=C)[C@@H](O)C1", "outcome": "inactive"}
{"smiles": "CCS(=O)(=O)N1CCC([C@@H](C)n2c(C)c(C(=O)NCc3c(OC)cc(C)[nH]c3=O)c3ccccc32)CC1", "activity change, negative = inhibition": "19.4% (inactive)"}
{"smiles": "CC1=CC(=O)CC(C)(CO[C@@H]2O[C@H](CO)[C@@H](O)[C@H](O)[C@H]2O)C1(O)/C=C/C(C)=C/C(=O)O", "note": "(stereo not given in full)", "activity change, negative = inhibition": "3.99% [at 33.1 µM] (inactive)"}
{"smiles": "COc1cc([C@H]2OC[C@@H]3[C@@H](c4ccc(O[C@@H]5O[C@H](CO)[C@@H](O)[C@H](O)[C@H]5O)c(OC)c4)OC[C@]23O)ccc1O", "activity change, negative = inhibition": "16.9% [at 33.1 µM] (inactive)"}
